# About 8,600 (12%) of roughly 69,000 compounds showed an effect of 50% or more. Many of the other results were omitted from the sample, so strong results are more common in it than they were.
# Test system: Plasmodium berghei
# Assay: Screen against P. berghei liver stage (PbLuc), transformed with Luciferase, at 10uM
# Assay type: functional, HepG2
# Conditions: tested at 10 uM
row,SMILES,INHIBITION
1,CC(=O)NCc1ccc(C(=O)Nc2ccc3c(c2)C(=O)NC3)cc1,-20%
2,CC(C)NC(=O)CC1COC2(CCN(Cc3cccs3)CC2)C1 (stereo unspecified),29.9%
3,Cc1ccc(N2CCCC(NCc3ccc(-n4ccnc4)cc3)C2)nn1 (stereo unspecified),11.5%
4,NC(=O)C1CCCN(C(=O)c2cnc3c(cnn3C3CCCC3)c2)C1 (stereo unspecified),56.6%
5,COCCN1CCN(C(C)c2nc(C3CC3)no2)CC1 (stereo unspecified),28.6%
6,c1c(CN2CCCC2)nc2n1CCN(CC1CC1)C2,-44.4%
7,CN(C)CC1CN(CCOc2cccc(C#N)c2)CCO1 (stereo unspecified),41.4%
8,CCn1nc(C)c2nc(C(C)C)nc(NC)c21,16.8%
9,Cc1ccc2c(C(=O)N(C)C)cc(-c3cnn(CCO)c3)nc2c1C,31.15%
10,CN(Cc1ccsc1)C(=O)CN1CCc2c(ncn2C)C1,-1.15%
11,CC1c2ncc(Cn3cncn3)n2CCN1CC1CCOCC1 (stereo unspecified),-8.28%
12,COc1ccccc1CN1CC[C@]2(C[C@H](OC)CO2)C1,-29.2%
13,Cc1ncc2c(n1)CN(CCCOc1ccc(C#N)cc1)CC2,19.2%
14,CC(C)=CCN1C(=O)[C@@H]2CC[C@H]1CN(C(=O)CCc1n[nH]c(C)c1C)C2,43.8%
15,N#CC1(C(=O)N2C[C@H](Nc3ccnc(N)n3)[C@@H](C3CC3)C2)CCOCC1,26.9%
16,O=C(CCNc1ncccn1)N1CCC(Nc2cccnn2)CC1,0.411%
17,Cc1cc(N2CCN(C(=O)c3cc(Cl)c[nH]3)CC2)nc(C)n1,5.76%
18,CCC/C=C/c1ccc(CN2CCN(C)CC2)cn1,-13.2%
19,O=C(CO)N1CCC(F)(F)C2(CCN(c3ccccc3)C2)C1 (stereo unspecified),31.4%
20,Cc1nn(C)c2c(N3CCN(C(=O)C4CCCCC4)CC3)ncnc12,44.1%
21,Cn1ccnc1CN1CCN(CCOc2ccccc2F)CC1,7.27%
22,Cc1nn(C)c2cnn(CC(=O)NCc3ccc(F)cc3)c12,44.9%

row,SMILES,INHIBITION
1,CC(=O)N1CCC(NC(=O)NCc2ncc(-c3ccccc3)o2)CC1,47.1%
2,CC(C)N1CCC2(CC1)CC(CC(N)=O)c1ccc(F)cc12 (stereo unspecified),58.7%
3,Cc1ccc(CS(=O)(=O)NCc2ccco2)cc1,52.1%
4,CNC(=O)[C@H]1C[C@@H]2CN(S(=O)(=O)c3cccc(C)c3)C[C@@H]2N1C,50.7%
5,Cc1ccn(CCNC(=O)C2CCN(S(=O)(=O)c3ccc(F)cc3)C2)n1 (stereo unspecified),3.91%
6,Cc1cccnc1CN(C)c1ncnc2[nH]ccc12,-76.9%
7,CCn1ncc(S(=O)(=O)N[C@@H]2CC[C@@H](n3ccnc3)[C@@H]2O)c1C,4.65%
8,O=C(CN1CCCCC1Cn1cccn1)NC1CCN(C2CC2)CC1 (stereo unspecified),26.8%
9,CN1CCO[C@@H]2CN(S(=O)(=O)c3cccs3)CC[C@@H]2C1,28.5%
10,N#Cc1cccnc1OC1CCN(C(=O)c2cc(C3CC3)on2)CC1,34.3%
11,Cc1nc(N2CCN(C(=O)c3ccccn3)CC2)c2c(n1)c(C)nn2C,12.6%
12,Cc1nc(C)c(C(=O)N2CCCC(n3ccnc3C)C2)s1 (stereo unspecified),21.7%
13,CCCc1noc2ncc(C(=O)N3CCCC3c3cnn(C)c3)cc12 (stereo unspecified),-29.1%
14,c1cc(C2CN(C3CCCCC3)C2)n[nH]1,15.92%
15,CC(=O)N1CCn2c(-c3ccccc3)cnc2C12CCNCC2,33%
16,c1ccc(CNc2ccccc2N2CCCC2)nc1,74.8%
17,CN(C)C(=O)C1CCC2(CCN(Cc3cnn(C)c3)CC2)C1 (stereo unspecified),55.5%
18,O=C([C@H]1CCCO1)N1CCCC2(CCN(Cc3ccncc3)C2=O)C1 (stereo partly specified),10.3%
19,CCCC(=O)Nc1cc(C(=O)NC(C)Cc2ccncc2)ccc1C (stereo unspecified),57.5%
20,CC(NC(=O)N1CCC(c2ccccc2)CC1)c1nncn1C (stereo unspecified),13.3%
21,Cc1n[nH]c2nc(-c3cc(Br)ccc3O)cc(C(=O)O)c12,4.82%
22,Cc1nc(CN2C[C@H]3C[C@H](C(=O)NCC4CC4)N(C)[C@H]3C2)cs1,19.8%

row,SMILES,INHIBITION
1,Cc1cc(C)n(Cc2ccc(-c3noc(C(=O)NC[C@@H](C)O)n3)cc2)n1,-4.28%
2,N#Cc1cn(C2CC2)c(=O)n(CC(O)c2ccc(Cl)cc2)c1=O (stereo unspecified),9.1%
3,Cc1csc(N2CCN(CC(=O)NCc3ccccn3)CC2C)n1 (stereo unspecified),-19.605%
4,CCOCCCNC(=O)C(C)n1cc(Br)cn1 (stereo unspecified),5.05%
5,O=C(O)c1c(-c2ccncc2)ncc2c1CCN(CC1CCOC1)C2 (stereo unspecified),34.9%
6,COc1c(CNC2CCOc3ccccc32)c(C(C)C)nn1C (stereo unspecified),47.1%
7,O=c1cc2c(nn1CN1CCC(c3ccccc3)CC1)CCC2,33.6%
8,COc1cccc(Cn2c(C3CCNCC3)cc3cccnc32)c1,10.82%
9,CNC(=O)C(C)CN(C)C(=O)Nc1cc(F)cc(Br)c1 (stereo unspecified),83.3%
10,c1ccc(Oc2ccc(OC34CCCN(CC3)C4)cc2)cc1 (stereo unspecified),57.6%
11,O=C(c1cccc(-c2ccc(F)cc2)c1)N1CCCC(O)(CO)CC1 (stereo unspecified),-122%
12,O=C(c1ccc(S(=O)(=O)NCCc2ccncc2)cc1)N1CCCC1,57.6%
13,CCN(CC(=O)NC(C)C)S(=O)(=O)N1CCCC(C)C1 (stereo unspecified),-13.4%
14,CC(NC(=O)NCCNc1ccccn1)c1cccs1 (stereo unspecified),19.6%
15,CCc1ncncc1C(=O)N1CCN(Cc2cscn2)CC1,15.5%
16,Cc1ncc2c(c1CNC(=O)C1(C)CC1)CCNC2,14.6%
17,Cc1nn(C)c(C)c1CCn1cncc1-c1ccc2c(c1)CC(C)N2C (stereo unspecified),22.8%
18,Cn1c(CN2CCCCC2)nnc1C1CCCN(c2ccncc2F)C1 (stereo unspecified),-2.43%
19,CS(=O)(=O)N1CCC(NC(=O)COc2ccc3ccccc3c2)CC1,33.3%
20,N#CC1Sc2nnc(-c3ccccc3Br)n2N=C1N (stereo unspecified),16.2%
21,Cc1ncsc1C(=O)N1CC[C@@H]2[C@@H](CC1)OCCN2c1cccnc1,65.1%
22,CCOCCc1nc(CCc2ccccc2)n[nH]1,26.7%

row,SMILES,INHIBITION
1,Cc1cnn(CCC(=O)N2CCCC(c3ccn[nH]3)C2)c1 (stereo unspecified),-19.4%
2,Cc1cnc(C(=O)N2CCCn3c(nc(CN(C)C)cc3=O)C2)cn1,-10.3%
3,CC(CN1CCOCC1)OC(=O)c1ccccc1I (stereo unspecified),38.9%
4,O=C(NCc1nnc2n1CCCC2)c1ccc(C2CCCO2)s1 (stereo unspecified),59.1%
5,Cn1nc(Br)c2c(NCCSCCCO)ncnc21,23.1%
6,NC(=O)[C@H]1CCCN(c2nccc(-c3c[nH]nc3-c3cccnc3)n2)C1,54.5%
7,CC(C)CC(=O)N1CC(=O)N(CCc2ccccc2)CC(O)C1 (stereo unspecified),0.284%
8,CCN1c2ccc(-c3cncn3CCCn3ccnc3C)cc2CC1C (stereo unspecified),36%
9,Cc1ccc(Oc2ncccc2C(=O)N(C)CCCN(C)C)c(C)c1,13.5%
10,O=C1NCCCCC1SCc1coc(-c2cccc(F)c2)n1 (stereo unspecified),-16.1%
11,CC(C(=O)NC1CC1)n1nc(-c2cccs2)cc(N)c1=O (stereo unspecified),23.9%
12,CC(Nc1cccc2c1OCCO2)C(=O)Nc1ccc(Cl)cc1 (stereo unspecified),-10.3%
13,CNc1nc(C2CCCN2C(C)=O)nc2c1CN(CCO)CC2 (stereo unspecified),11.5%
14,Cc1nc(CN2CCC23CCN(C(=O)c2ccco2)CC3)cs1,60.2%
15,O=C(C1CCOCC1)N1CCCC1c1cncc(CN2CCCC2)n1 (stereo unspecified),41.5%
16,COc1ccc(C(C)C)cc1C1CC(=O)NCc2nc(N(C)C)sc21 (stereo unspecified),52.2%
17,COCCC(=O)N1CCC(c2nnc(-c3ccsc3)o2)CC1,0.75%
18,CCOc1ccccc1-n1c(CNC)n[nH]c1=O,-63.8%
19,Cn1ccc(CN2CCC3(CCCN3CC3CC3)CC2)n1,17.7%
20,CCc1nccn1C1CCCN(C(=O)COCC(F)(F)F)C1 (stereo unspecified),45.6%
21,NC(c1ccc(F)cc1)c1cccs1 (stereo unspecified),55%
22,CN(C)C(=O)c1n[nH]c2c1CCN(Cc1nccs1)C2,-53.6%

row,SMILES,INHIBITION
1,CC1c2ncc(CN3CCN(C)CC3)n2CCN1CC1CC1 (stereo unspecified),-10.4%
2,Cc1ccc(-c2nnc(CNCCn3cccn3)o2)cc1,37.9%
3,CC1=C(C(=O)N(C)Cc2n[nH]c3c2CCCCC3)C(C)NC(=O)N1 (stereo unspecified),17.5%
4,CC[C@H]1NCCC[C@]12CCC(=O)N2Cc1ccncc1,17.4%
5,Cc1cc(C(=O)NC(C)CC(=O)c2cccs2)n(C)n1 (stereo unspecified),-18.8%
6,Cc1ccc(-c2csc3c(=O)[nH]c(N4CCCC(C(=O)O)C4)nc23)cc1 (stereo unspecified),32.8%
7,CN(C)[C@@H]1CCN(c2ncc(F)cn2)[C@H]1Cc1ccncc1,-42.9%
8,COc1cc(OC)cc(C(=O)Nc2ncnc3c2CCC3)c1,52.4%
9,Cc1nn(C)c(C)c1NC(=O)Nc1cccnc1N1CCCC1,54.3%
10,O=C(c1cc2c(s1)CCCC2)N1CCCC1Cn1cccn1 (stereo unspecified),0.411%
11,O=C1CC(NCc2ccccn2)CN1CCc1ccc(F)cc1 (stereo unspecified),17.8%
12,CCOc1cncc(NCCc2nnc3ccccn23)n1,43.4%
13,Cc1cc(N2CCCC2c2nnc3n2CCCCC3)nc(C)n1 (stereo unspecified),23.6%
14,O=C1CN(C(=O)c2cc3c(F)cc(Br)cc3[nH]2)CCN1,-44.2%
15,CC(C)c1nnc(CCC(=O)N2CCOC(c3cnccn3)C2)o1 (stereo unspecified),11.8%
16,CCOCC1CN(C(=O)Cc2ccccn2)Cc2cn(C)nc21 (stereo unspecified),51.2%
17,Cc1ccn(-c2cccc(C(=O)N3CCCC(n4ccnc4C)C3)c2)n1 (stereo unspecified),44.8%
18,CCN(C)C(=O)c1cnc(-c2noc3cc(N4CCCCC4)ccc23)s1,76.3%
